Rows were chosen to be rich in hits. Some 1.2% of all compounds tested hit in one or more screens of this group.
NR5A2 inv ag = LRH-1 (NR5A2) inverse agonists, primary screen, cell-based, luminescence, HEK293T, StAR-luciferase reporter; LRH-1 transfected, 24 h; inhibition, % at 3.6 µM; 360,000 tested, 0.13% active; AID 602396, 2012;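 active = inhibition above the mean inhibition of all tested compounds plus 3 SD, cut at about 73% in these data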
Shn3 inh set2 = reduction of Shn3 3'UTR firefly luciferase signal, primary screen, Schnurri-3 inhibitor project, cell-based, Clone20 osteoblasts, set 2; AID 588674, 2011; inhibition, % at 12.5 µM; Clone20 osteoblast Shn3 3'UTR firefly luciferase, 24 h; 360,000 tested, 0.52% active;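 active = mean inhibition of at least 75% with every replicate also reaching 75%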
EBV LMP1 NFkB = EBV LMP1-driven NF-kappaB luciferase reporter inhibitors, primary screen, cell-based, luminescence, single point | LMP1-induced NF-kappaB luciferase reporter cells | inhibition, % at 12.5 µM | 350,000 tested, 0.69% active | AID 504558, 2011; in the data active = inhibition above about 41%
NCOA1 inh = SRC1 coactivator transcriptional activity inhibitors, primary screen, cell-based, luminescence; Nuclear receptor coactivator 1 (Homo sapiens), Q15788; HEK293 GAL4-SRC1 luciferase reporter; inhibition, % at 3.6 µM; 360,000 tested, 0.12% active; AID 588354, 2011;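 active = inhibition above the campaign mean plus 3 SD, with each screening campaign given its own cutoff, cut at about 60% in these data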
SRC2 inh = inhibition of GAL4-SRC2 driven luciferase reporter, primary screen, SRC2 inhibitor project, cell-based, luminescence. AID 651957, 2012. HEK293 GAL4-SRC2 luciferase reporter. 370,000 tested, 0.17% active. Nuclear receptor coactivator 2 (Homo sapiens), Q15596. inhibition, % at 9 µM;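 active = inhibition above the mean inhibition of all tested compounds plus 3 SD, set per campaign, cut at about 52% in these data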
Target sequence (Q15596 whole entry, looked up, the tested form may be a part): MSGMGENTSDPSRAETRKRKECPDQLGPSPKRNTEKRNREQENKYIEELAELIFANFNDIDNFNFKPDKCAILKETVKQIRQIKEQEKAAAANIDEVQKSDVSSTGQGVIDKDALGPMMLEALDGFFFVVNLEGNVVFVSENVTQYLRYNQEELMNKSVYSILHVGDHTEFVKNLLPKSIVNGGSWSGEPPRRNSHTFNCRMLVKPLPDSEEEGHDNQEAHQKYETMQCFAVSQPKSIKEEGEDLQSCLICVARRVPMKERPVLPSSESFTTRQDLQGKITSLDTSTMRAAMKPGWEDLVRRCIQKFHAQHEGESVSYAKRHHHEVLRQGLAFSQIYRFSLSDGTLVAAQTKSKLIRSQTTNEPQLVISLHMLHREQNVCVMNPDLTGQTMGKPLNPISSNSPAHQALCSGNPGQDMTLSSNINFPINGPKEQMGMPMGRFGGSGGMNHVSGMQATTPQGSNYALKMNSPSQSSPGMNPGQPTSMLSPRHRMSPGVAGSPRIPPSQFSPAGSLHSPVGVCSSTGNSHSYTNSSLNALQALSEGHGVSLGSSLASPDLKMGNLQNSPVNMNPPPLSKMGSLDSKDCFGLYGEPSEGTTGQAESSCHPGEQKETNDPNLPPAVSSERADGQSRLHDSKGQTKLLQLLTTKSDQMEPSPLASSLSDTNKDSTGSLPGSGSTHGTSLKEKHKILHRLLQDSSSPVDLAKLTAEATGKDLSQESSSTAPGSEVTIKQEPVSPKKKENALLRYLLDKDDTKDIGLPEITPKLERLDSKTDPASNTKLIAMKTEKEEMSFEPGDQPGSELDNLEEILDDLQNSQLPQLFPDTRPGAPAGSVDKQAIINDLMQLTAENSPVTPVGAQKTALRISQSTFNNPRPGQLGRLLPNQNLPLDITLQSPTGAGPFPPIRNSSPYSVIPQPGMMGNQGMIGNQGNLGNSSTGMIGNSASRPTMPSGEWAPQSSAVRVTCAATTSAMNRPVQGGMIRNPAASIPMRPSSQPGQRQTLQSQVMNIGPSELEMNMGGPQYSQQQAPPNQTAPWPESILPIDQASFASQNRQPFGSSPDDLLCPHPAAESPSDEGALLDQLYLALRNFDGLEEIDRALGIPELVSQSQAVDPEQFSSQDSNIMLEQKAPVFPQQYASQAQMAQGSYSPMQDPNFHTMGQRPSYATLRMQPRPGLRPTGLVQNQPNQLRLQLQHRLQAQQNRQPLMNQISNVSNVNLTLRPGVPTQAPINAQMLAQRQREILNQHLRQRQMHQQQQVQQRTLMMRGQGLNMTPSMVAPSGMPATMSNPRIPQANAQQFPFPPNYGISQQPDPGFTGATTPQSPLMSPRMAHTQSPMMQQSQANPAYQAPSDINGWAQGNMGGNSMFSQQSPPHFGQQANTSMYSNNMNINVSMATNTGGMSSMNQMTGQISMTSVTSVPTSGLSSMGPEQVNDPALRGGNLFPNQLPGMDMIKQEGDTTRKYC
SRC3 inh = SRC3 coactivator transcriptional activity inhibitors, primary screen, cell-based, luminescence. HEK293 GAL4-SRC3 luciferase reporter. Nuclear receptor coactivator 3 (Homo sapiens), Q9Y6Q9. 360,000 tested, 0.17% active. inhibition, % at 3.6 µM;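 active = inhibition above a per-campaign cutoff, the mean of all compounds plus 3 SD, cut at about 60% in these data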;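 also: higher means less SRC3-driven luciferase light from the GAL4 reporter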
A number is an active result; n = inactive; x = no result shown.

SMILES	NR5A2 inv ag	Shn3 inh set2	EBV LMP1 NFkB	NCOA1 inh	SRC2 inh	SRC3 inh
CC1CCN(C(=O)c2nc[nH]c2C(=O)O[C@H](C)c2ccccc2)CC1	n	n	n	n	n	n
C=C1C(=O)[C@]23C[C@H]1CCC2[C@@]1(C)C(C[C@@H]3O)[C@](C)(C(=O)OC)CC[C@@H]1OC(C)=O (stereo partly specified)	83	98	x	n	59	n
CCOC(=O)c1cnc(Nc2nc3ccccc3o2)nc1C	n	n	65	n	n	n
COC(=O)[C@]12C[C@H](CC(=O)NCCc3ccccc3OC)C(=O)N(CCC3=CCCCC3)C1=C[C@H](C(C)C)O[C@@H]2C1CC1	x	x	x	x	n	x
O=C(/C=C(\Nc1ccc(Br)c(F)c1)c1ccccc1)c1ccccc1	x	x	x	x	n	x
O=S(=O)(c1cc2ccccc2s1)n1c(CN2CCOCC2)nc2ccccc21	x	x	x	x	n	x
COC(=O)C1=C(C)N(Cc2ccc(C(F)(F)F)cc2)C(=NCc2ccccc2)NC1c1ccc(C(F)(F)F)cc1 (stereo unspecified)	x	x	x	x	n	x
CN(Cc1ccccc1)S(=O)(=O)c1cccc(C(=O)OCC2CCCCC2)c1	x	x	x	x	n	x
Cc1cccc(Cn2c(O)c(N=NC(=S)Nc3ccccc3F)c3ccccc32)c1	n	n	n	n	n	n
CCOc1ccc(/C=C2\SC(=S)N(CCC(=O)O)C2=O)cc1	n	n	47	n	70	n
COC(=O)C1CN(CCO)CCS(=O)(=O)N1Cc1cccc(Cl)c1 (stereo unspecified)	x	x	x	x	n	x
COCCC(=O)N1CCCC(C(=O)c2ccc(C(F)(F)F)cc2)C1 (stereo unspecified)	n	n	49	n	n	n
Cc1cc(C)c(S(=O)(=O)c2ccc(Cl)cc2)c(Cl)n1	n	n	n	n	n	n
CN(C)C1(CNC(=O)Nc2ccccc2)CCCCC1	n	n	42.5	n	n	n
COc1ccc2[nH]c3c(c2c1)CCNC3=O	n	n	n	n	n	65
C[C@@H]1COc2cc(N3CCOCC3)ccc2S(=O)(=O)N1	x	x	x	x	n	x
CC(=O)Nc1ccc(C(=O)N/N=C/c2ccccc2OCc2ccccc2)cc1	n	n	n	n	n	n
C=CCN1C(=O)[C@@H](CC(=O)NCCCN2CCCC2=O)[C@]2(C(=O)OC)CCCCC=C12	x	x	x	x	n	x
CCC(=O)Nc1nc(C)c(-c2csc(Nc3cccc(C(=O)O)c3)n2)s1	n	n	n	n	n	n
CCOC(=O)N1CCC(NC(=O)C2CCCN(Cc3nc(-c4cccc(Cl)c4)oc3C)C2)CC1 (stereo unspecified)	n	n	52.5	n	n	n
COCc1cc(N2CCN(C(=O)OC(C)(C)C)C[C@@H]2C)ccc1N1CC[C@@H](O)C1	x	x	x	x	n	x
CC(=O)Nc1ccc(S(=O)(=O)N(C)c2ccccc2)cc1	n	n	n	n	n	n
O=C(NC(Nc1nc2ccc([N+](=O)[O-])cc2s1)(C(F)(F)F)C(F)(F)F)c1ccccc1Cl	98	90	53	73	n	74
Cc1ccccc1N1CC(O)(c2cccs2)[N+]2=C1CCCC2 (stereo unspecified)	n	n	n	n	n	n
O=C(O)c1cccc(N/N=C/c2cccc3ccccc23)c1	n	n	48.1	n	n	n
SMILES	NR5A2 inv ag	Shn3 inh set2	EBV LMP1 NFkB	NCOA1 inh	SRC2 inh	SRC3 inh
COCCN1CCCc2nc(-c3ccc(Br)cc3)ccc21	x	x	x	x	n	x
O=C(NCCCn1ccnc1)c1ccc(S(=O)(=O)N2CCCCCC2)cc1	n	n	n	n	n	n
CCOC(=O)C1CCN(C(=O)C(Cc2ccc3c(c2)OCO3)NC(C)=O)CC1 (stereo unspecified)	x	x	x	x	n	x
COc1cccc(/C=N/Nc2nccnc2Cl)c1O	n	86.0	72.3	n	n	n
N=c1c2c(-c3ccccc3)c(-c3ccccc3)n(Cc3ccco3)c2ncn1CCO	n	n	n	n	n	63
COc1ccc(CC(=O)Nc2cccc(S(=O)(=O)N3CCCCCC3)c2)cc1OC	n	90	n	n	n	n
